Tb PYK inh: inhibitors of Trypanosoma brucei pyruvate kinase. TbPYK enzyme, Kinase-Glo Plus ATP luminescence, 45 min. hit rate 0.12% among 410,000. Potency, µM (doses to about 76.8 µM), for the others: at the highest dose activity, negative = inhibition, actives largely listed as inhibitors; further: on the % scale 0 is the no-effect control and ±100 the full control effect; nearly all actives have a fitted effect of over 50% in size
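Luminescence from Kinase-Glo Plus, added after a 45-minute room-temperature reaction, served as the end-point read-out. The enzyme and substrate were preincubated with compound before ADP (130 uM final) initiated turnover. Concentration-effect curves came from normalized qHTS data.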
NS1 function inh: inhibitors of influenza NS1 protein function; Potency, µM (titrated, usually from 46.1 µM), inactives show at the highest dose activity, positive = more growth; hit rate 0.4% among 270,000; calls by dose curve; further: actives are rising curves; nearly all actives have a fitted effect of over 50% in size
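Recovery from NS1-induced slow growth read by OD600 in budding yeast switched to galactose assay medium (pH 6.0, -URA) at 1:100 dilution. Compound 23 nl per well; the matching strain lacking NS1 serves as control.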
RE007 growth inh: less growth of the S. pombe RE007 Vpr strain; S. pombe RE007 Vpr strain, BacTiter-Glo ATP luminescence, 24 h; Potency, µM (series often up to 92.2 µM), inactives show at the top dose activity change, negative = less growth, usual class: inhibitors; hit rate 0.21% among 360,000; active means well fitted falling curve with a large enough effect; inconclusive means small, poorly fitted or top-dose-only effect; inactive means no such curve, though single readings can be large or run the other way; further: on the % scale 0 is the no-effect control and ±100 the full control effect; nearly all actives have a fitted effect of over 50% in size
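Fission yeast strain RE007, carrying one chromosomally integrated HIV-1 vpr copy, was seeded at OD 0.01 in PMG+AL medium with 23 nL pinned compound. After 24 h at 30 °C and 99% humidity, viability was read by BacTiter-Glo luminescence.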
LmPK inh: LmPK (Leishmania mexicana) enzyme inhibition. Q27686. purified LmPK, Kinase-Glo ATP luminescence, 1 h. Potency, µM (top dose mostly 57.5 µM), without a hit: at the top dose activity change, negative = inhibition, usual class: inhibitors. hit rate 0.37% among 290,000; further: on the % scale 0 is the no-effect control and ±100 the full control effect
Target sequence (Q27686 whole entry, looked up): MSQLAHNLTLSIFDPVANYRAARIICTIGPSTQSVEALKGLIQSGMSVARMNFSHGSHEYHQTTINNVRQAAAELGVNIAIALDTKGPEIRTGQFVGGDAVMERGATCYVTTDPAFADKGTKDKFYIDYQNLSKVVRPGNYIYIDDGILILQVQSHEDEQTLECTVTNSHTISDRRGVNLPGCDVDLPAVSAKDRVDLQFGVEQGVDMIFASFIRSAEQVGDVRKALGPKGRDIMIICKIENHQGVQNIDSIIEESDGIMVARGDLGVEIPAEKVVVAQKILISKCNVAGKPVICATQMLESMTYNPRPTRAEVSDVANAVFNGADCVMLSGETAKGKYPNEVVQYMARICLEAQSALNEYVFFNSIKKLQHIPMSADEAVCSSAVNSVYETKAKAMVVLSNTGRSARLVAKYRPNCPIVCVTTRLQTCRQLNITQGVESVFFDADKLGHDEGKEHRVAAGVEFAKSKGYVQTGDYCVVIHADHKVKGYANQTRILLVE
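Purified LmPK (0.1 nM) converted ADP (0.1 mM) to ATP with PEP (0.5 mM) in imidazole buffer pH 7.2 with KCl and MgCl2, 1 h at room temperature. ATP was read by Kinase-Glo luminescence; data normalized to uninhibited and no-enzyme controls.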
Starred values were filed as active, the others as inactive; ? = inconclusive; · = no result given; [ ] = another dose, or the depositor's remark. Shown are actives, neighbours in structure and some others; about 0.77% of the full set was active somewhere. Unless noted, the call rests on the fitted dose curve; in most records, active means well fitted curve in the direction sought with a large enough effect; inconclusive means small, poorly fitted or top-dose-only effect, or another doubt; inactive means no such curve, though single readings can be large; an effect the other way counts as inactive or inconclusive. Potency means the concentration at half of the fitted maximal effect.

SMILES | Tb PYK inh | NS1 function inh | RE007 growth inh | LmPK inh
Nc1ccc2nc(-c3ccccc3)[nH]c2c1 | -12% | -6% | -6% | 14µM*
COC(=O)CNc1c(-c2ccccn2)nc2ccc(Br)cn12 | -5% | -59% | -16% | 16µM*
Cc1ccc(-n2ncc(C(=O)NCCCN3CCc4ccccc4C3)c2C2CCN(C(=O)OC(C)(C)C)CC2)c(C)c1 | 1% | · | · | ·
Cc1ccc(-c2nc3cnccn3c2Nc2ccccc2)o1 | -13% | -79% | 15% | 6%
CC(C)(C)OC(=O)N1CCC(c2c(C(=O)N3CCN(c4ccccc4F)CC3)cnn2C(C)(C)C)CC1 | 3% | · | · | ·
COC(=O)[C@H]1C(=O)[C@H](C(=O)OC)[C@@H]2CC[C@H]1N2C | · | -3% | · | ·
N/C(=N\OC(=O)c1ccc(Cl)cc1)c1[nH]ncc1Br | ? | -3% | ? | 10µM*
N/C(=N\OC(=O)c1ccc(Cl)cc1Cl)c1ccccn1 | -32% | -55% | -24% | 7.1µM*
O=C(Nc1ccc(Nc2ccccc2)cc1)c1cccc(F)c1 | 12% | -43% | -11% | 0%
O=C(c1ccc(O)c(Br)c1)c1cc(Br)ccc1O | -10% | · | 63µM* | ·
CC(NC(=O)/C(C#N)=C/c1ccc([N+](=O)[O-])o1)c1ccccc1 (stereo unspecified) | 4% | -133% | 5µM* | 1%
Cc1ccc(-c2nc3n(n2)Cc2ccccc2-3)cc1 | -21% | -12% | ? | 7.9µM*
CCOC(=O)c1c(NS(=O)(=O)c2ccc(Br)cc2)sc2c1CCC2 | 28µM* | · | 9% | ·
O=C1C2=C(C(=O)c3ccccc31)C1O[C@](c3ccsc3)(Cc3ccccc31)O2 | · | 9% | · | -2%[11.5 µM]
Clc1ccc(-c2nc3ccncc3[nH]2)cc1 | -24% | -8% | 40µM* | 14µM*
CC(=O)N1c2ccccc2C(=O)C1N1CCN(c2cc(Cl)ccc2C)CC1 (stereo unspecified) | -2%[15.4 µM] | · | · | ·
COc1ccc(COc2cc(-c3cccc(OC)c3)nc3ccc(NC(=O)c4ccc(C)cc4)cc23)cc1 | -3% | 19% | 5% | -2%
COc1ccc(C2CC(=O)N3CN(C4CCCCC4)CSC3=C2C#N)cc1 (stereo unspecified) | 22µM* | · | · | ·
O=C1C=CC(=O)N1CCNc1ncc(C(F)(F)F)cc1Cl | ? | -50% | 2.5µM* | 2%
C=C1C(=O)O[C@@H]2C[C@@H](C)[C@@H]3C=CC(=O)[C@@]3(C)[C@@H](O)[C@H]12 | 4% | ? | 5%[18.4 µM] | -3%
CC12CC3CC(C)(C1)CC(C(=O)NC1=NCCS1)(C3)C2 | -8% | -239% | 5.6µM* | 3%
Nc1ccc(S(=O)(=O)c2cc(O)c3ccccc3c2O)cc1 | 11µM* | · | -4% | ·
O=C(OCn1ncc(Cl)c(Cl)c1=O)c1ccccc1Cl | -1% | -110% | 45µM* | -5%
CC1OC(CC(=O)O)CC2=C1C(=O)c1c(O)cccc1C2=O (stereo unspecified) | ? | · | 1.6µM* | ·
O=C(CSc1nc(C2CC2)nc2sc3c(c12)CCCC3)NCc1ccco1 | 4% | 1% | -2% | -7%
SMILES | Tb PYK inh | NS1 function inh | RE007 growth inh | LmPK inh
NC(=[SH+])N=N/C=C1/C=CC=CN1.O=S(=O)(O)O.[Fe] | · | 5% | · | ·
O=[N+]([O-])c1cc2oc3c(c2c(C=NCc2ccncc2)c1O)CCCC3 | ? | -31% | ? | 14µM*
COc1ccc(Nc2cc(C(=O)NCCCN(C)Cc3ccccc3)c3ccccc3n2)cc1OC | -1% | · | · | ·
Cc1cc(-c2n[nH]c(=S)n2/N=C/c2cc([N+](=O)[O-])ccc2Cl)n[nH]1 | 4µM* | ? | 11% | 15%
CCOC(=O)[C@H](CCc1ccccc1)N[C@@H](C)C(=O)N1C(=O)N(C)C[C@H]1C(=O)O | -8% | · | · | ·
CC(C)Cc1nnc(NC(=O)CCC(=O)N2CCN(c3ccccn3)CC2)s1 | -3% | -2% | 0% | 8%
COCCn1c(C23CC4CC(CC(C4)C2)C3)n[nH]c1=S | 7.9µM* | -8% | 17% | -27%
C=C(C)C(=O)N1CC2(CC(c3cccc(NC(=O)CC(c4ccccc4)c4ccccc4)c3)=NO2)C[C@H]1C(N)=O (stereo partly specified) | 2% | -4% | 1% | 2%
CC1=NN(c2ccc(S(=O)(=O)O)cc2)C(=O)/C1=C\c1ccc(Cl)cc1 | · | 0% | · | ·
Cc1cc(C)c2c(=O)n(CC(=O)Nc3cccc(F)c3)sc2n1 | ? | -76% | -16% | -15%
CCN1/C(=C\C=C\C2=[N+](CC)c3ccccc3C2(C)C)C(C)(C)c2ccccc21 | ? | -41% | ? | 10µM*
Cc1ccc(CN(C(=O)COc2ccc(Cl)c(C)c2)C2CCS(=O)(=O)C2)o1 (stereo unspecified) | 3% | · | · | ·
CN1CCN(C2=C(Cl)C(=O)C(c3cnc(N4CCCCC4)s3)=C(Cl)C2=O)CC1 | 1µM* | 7% | ? | ?
O=C(Nc1ccc(Br)cc1)c1cc([N+](=O)[O-])cc([N+](=O)[O-])c1 | -27% | 5% | 3% | 8%
O=C(Nc1ccccc1C(=O)N/N=C/c1ccco1)c1ccc(F)cc1 | -1% | 13% | 22µM* | 16µM*
Cc1cccc(NC(=S)/N=C(\N)Nc2nc(C)c3ccc(C)cc3n2)c1 | -5% | 24% | 0% | 6%
CCOC(=O)c1c(-c2ccccc2)nc2c(C)cccn12 | -4% | -140% | 14µM* | -2%
C=CCC1=C(C)C(OC(=O)C2C(C=C(C)C)C2(C)C)CC1=O (stereo unspecified) | -4%[157 µM] | · | · | ·
Cc1cc(C)c(SSc2nnnn2-c2ccccc2)c(C)c1 | 3.5µM* | · | 13% | ·
Cc1ccc(C)c(-c2csc(-c3c(N)c(C(=O)c4ccc5c(c4)OCO5)n4ccccc34)n2)c1 | -3% | · | · | ·
CC(=O)NCCNc1nc2cc(-c3ccccc3CO)sc2c(=O)n1C | -5% | · | 28µM* | ·
CC(C)S(=O)(=O)c1csc(C(=O)Nc2ccc(F)cc2)c1N | -12% | 1% | ? | 14µM*
O=C1C2C3C=CC(CNS(=O)(=O)c4ccccc4[N+](=O)[O-])(O3)C2C(=O)N1c1ccccc1 (stereo unspecified) | -20% | · | 5µM* | 4%
Cc1ccc(-n2c(-c3ccncc3)n[nH]c2=S)cc1 | ? | · | 29% | 16µM*
CC1CCN(C(=O)CCc2ccc(Oc3cc([N+](=O)[O-])cc([N+](=O)[O-])c3)cc2)CC1 | -5% | 0% | 62% | 1%
SMILES | Tb PYK inh | NS1 function inh | RE007 growth inh | LmPK inh
O=C(CSc1ccc(-c2ccco2)nn1)c1ccc(F)cc1 | 20µM* | 1% | -11% | -8%
CCc1ccc(-n2nc(C)c3c(C)cc(=O)n(CC(=O)Nc4cc(C)ccc4C)c32)cc1 | 3% | · | · | ·
COc1cc(/C=N/n2cc(-c3ccccc3)[nH]c2=S)cc(OC)c1O | 1.1µM* | 3% | 18% | 2.5µM*
O=[N+]([O-])c1ccc(N2CCCCCC2)c2nonc12 | 1% | 5% | -12% | -1%
Cc1ccc2c(c1)N(CC(=O)NCC1COc3ccccc3O1)C(=O)CO2 (stereo unspecified) | · | -3% | · | ·
CCOC(=O)Cc1ccc2sc(-c3ccccc3)nc2c1 | ? | -16% | ? | 16µM*
O=[N+]([O-])c1cccc(/C=N/Nc2nccnc2Cl)c1 | -19% | 6% | -14% | 14µM*
COc1cc(NC(=O)CSc2nc(-c3ccco3)cc(C(F)(F)F)n2)cc(OC)c1OC | 3% | · | · | ·
Cc1ccc2cc(C)c(Sc3nnnn3-c3ccccc3)nc2c1 | 1% | 5% | 18% | 2%
CCCCc1nn2c(=O)cc(COC(=O)c3ccccc3C)nc2s1 | 2% | · | · | ·
